Measurements published in PubChem BioAssay AID1159580 (chemical genetic matrix, 2015).
Among all 5,500 compounds or so, about 2,000 (36%) were called active. Roughly 18% stayed inconclusive and do not appear here. This is one part of the list. Values without a mark were called inactive. No stated cut-off is given here; in the data, active means normalized growth mostly below about 0.91 (no sharp cut-off); inconclusive means no clear call, values can overlap the other calls; inactive means mostly above about 0.92.

Assay: chemical genetic growth profiling, strain panel (AID 1159580);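 further: tested at 20 µM; growth read once vehicle control cultures reached saturation at 30 °C; 1 = growth at the plate median or of vehicle wells; lower values mean less growth of the strain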
Details: S. cerevisiae deletion strains, growth OD
[1] = locus YDL101C, strain DUN1, active compounds read low
[2] = locus YHR030C, strain SLT2, active compounds read low

Clc1ccc(CSc2nccn2-c2cc(Cl)ccc2Cl)cc1
normalized growth (locus YAR019C, strain CDC15, active compounds read low): 0.969
normalized growth (locus YBL105C, strain PKC1, active compounds read low): 0.964
normalized growth (locus YBR135W, strain CKS1, active compounds read low): 0.96
normalized growth (locus YBR136W, strain MEC1, active compounds read low): 0.951
normalized growth (locus YBR160W, strain CDC28, active compounds read low): 0.963
normalized growth (locus YDL017W, strain CDC7, active compounds read low): 0.969
normalized growth (locus YDL028C, strain MPS1, active compounds read low): 0.949
normalized growth [1]: 0.97
normalized growth (locus YDL108W, strain KIN28, active compounds read low): 0.937
normalized growth (locus YDL132W, strain cdc53, active compounds read low): 0.978
normalized growth (locus YDL214C, strain PRR2, active compounds read low): 0.888
normalized growth (locus YDR052C, strain DBF4, active compounds read low): 0.962
normalized growth (locus YDR054C, strain cdc34, active compounds read low): 0.946
normalized growth (locus YDR226W, strain ADK1, active compounds read low): 0.954
normalized growth (locus YDR477W, strain SNF1, active compounds read low): 0.888
normalized growth (locus YER123W, strain YCK3, active compounds read low): 0.784
normalized growth (locus YER133W, strain GLC7, active compounds read low): 0.884
normalized growth (locus YFL009W, strain cdc4, active compounds read low): 0.951
normalized growth (locus YFL029C, strain CAK1, active compounds read low): 0.965
normalized growth (locus YFR003C, strain YPI1, active compounds read low): 0.958
normalized growth (locus YFR019W, strain FAB1, active compounds read low): 0.909
normalized growth (locus YFR028C, strain CDC14, active compounds read low): 0.961
normalized growth (locus YGR040W, strain KSS1, active compounds read low): 0.872
normalized growth (locus YGR052W, strain FMP48, active compounds read low): 0.946
normalized growth (locus YGR092W, strain DBF2, active compounds read low): 0.801
normalized growth [2]: 0.69 (active)
normalized growth (locus YHR079C, strain IRE1, active compounds read low): 0.88
normalized growth (locus YHR082C, strain KSP1, active compounds read low): 0.951
normalized growth (locus YHR205W, strain SCH9, active compounds read low): 0.893
normalized growth (locus YIL147C, strain SLN1, active compounds read low): 0.953
normalized growth (locus YJL095W, strain BCK1, active compounds read low): 0.886
normalized growth (locus YJL128C, strain PBS2, active compounds read low): 0.987
normalized growth (locus YJL157C, strain FAR1, active compounds read low): 0.867
normalized growth (locus YJR016C, strain ILV3, active compounds read low): 0.963
normalized growth (locus YJR066W, strain TOR1 (second series), active compounds read low): 0.829
normalized growth (locus YJR066W, strain TOR1, active compounds read low): 0.948
normalized growth (locus YKL048C, strain ELM1, active compounds read low): 0.927
normalized growth (locus YKL067W, strain YNK1, active compounds read low): 0.894
normalized growth (locus YKL101W, strain HSL1, active compounds read low): 0.887
normalized growth (locus YKL193C, strain SDS22, active compounds read low): 0.961
normalized growth (locus YKL203C, strain TOR2, active compounds read low): 0.915
normalized growth (locus YLR113W, strain HOG1, active compounds read low): 0.884
normalized growth (locus YLR133W, strain CKI1, active compounds read low): 0.886
normalized growth (locus YLR403W, strain SFP1, active compounds read low): 0.832
normalized growth (locus YML070W, strain DAK1, active compounds read low): 0.872
normalized growth (locus YMR001C, strain CDC5, active compounds read low): 0.964
normalized growth (locus YMR205C, strain PFK2 (second series), active compounds read low): 0.879
normalized growth (locus YMR277W, strain FCP1, active compounds read low): 0.958
normalized growth (locus YNL006W, strain LST8, active compounds read low): 0.961
normalized growth (locus YNL020C, strain ARK1, active compounds read low): 0.859
normalized growth (locus YNL161W, strain CBK1, active compounds read low): 0.964
normalized growth (locus YNL183C, strain NPR1, active compounds read low): 0.909
normalized growth (locus YNL207W, strain RIO2, active compounds read low): 0.965
normalized growth (locus YNL222W, strain SSU72, active compounds read low): 0.961
normalized growth (locus YNL307C, strain MCK1 (second series), active compounds read low): 0.879
normalized growth (locus YOL078W, strain AVO1, active compounds read low): 0.962
normalized growth (locus YOL136C, strain PFK27, active compounds read low): 0.872
normalized growth (locus YOR061W, strain CKA2, active compounds read low): 0.817
normalized growth (locus YOR119C, strain RIO1, active compounds read low): 0.856
normalized growth (locus YOR231W, strain MKK1, active compounds read low): 0.868
normalized growth (locus YOR329C, strain SCD5, active compounds read low): 0.967
normalized growth (locus YPL031C, strain PHO85, active compounds read low): 0.866
normalized growth (locus YPL153C, strain RAD53, active compounds read low): 0.847
normalized growth (locus YPL204W, strain HRR25, active compounds read low): 0.86
normalized growth (locus YPL209C, strain IPL1, active compounds read low): 0.96
normalized growth (locus YPL256C, strain CLN2, active compounds read low): 0.977
normalized growth (locus YPR025C, strain CCL1, active compounds read low): 0.964
normalized growth (locus YPR106W, strain ISR1, active compounds read low): 0.978
normalized growth (locus YPR111W, strain DBF20, active compounds read low): 0.976
normalized growth (strain NNK1, active compounds read low): 0.974
normalized growth (strain TSCII, active compounds read low): 0.962

Nc1ncnc(SCc2ccc(Cl)cc2)n1
normalized growth (locus YAL013W, strain DEP1, active compounds read low): 0.984
normalized growth (locus YBR229C, strain ROT2, active compounds read low): 1.01
normalized growth (locus YCL061C, strain MRC1, active compounds read low): 1.02
normalized growth [1]: 0.988
normalized growth (locus YDR150W, strain NUM1, active compounds read low): 1.04
normalized growth (locus YEL061C, strain CIN8, active compounds read low): 0.968
normalized growth (locus YGR078C, strain PAC10, active compounds read low): 1
normalized growth [2]: 1.08
normalized growth (locus YHR087W, strain rtc3, active compounds read low): 1
normalized growth (locus YJR043C, strain POL32, active compounds read low): 0.999
normalized growth (locus YJR075W, strain HOC1, active compounds read low): 1.01
normalized growth (locus YLR039C, strain RIC1, active compounds read low): 0.835
normalized growth (locus YLR058C, strain SHM2 (second series), active compounds read low): 0.999
normalized growth (locus YLR085C, strain ARP6, active compounds read low): 0.994
normalized growth (locus YLR262C, strain YPT6, active compounds read low): 0.988
normalized growth (locus YML094W, strain GIM5, active compounds read low): 0.992
normalized growth (locus YMR219W, strain ESC1, active compounds read low): 0.996
normalized growth (locus YMR263W, strain SAP30, active compounds read low): 0.989
normalized growth (locus YMR307W, strain GAS1, active compounds read low): 0.995
normalized growth (locus YNL153C, strain GIM3, active compounds read low): 1.01
normalized growth (locus YNL298W, strain CLA4 (second series), active compounds read low): 0.98
normalized growth (locus YNL322C, strain KRE1, active compounds read low): 0.987
normalized growth (locus YNR030W, strain Alg12, active compounds read low): 1.02
normalized growth (locus YPL055C, strain LGE1, active compounds read low): 1.01
normalized growth (locus YPL241C, strain CIN2, active compounds read low): 0.993
normalized growth (locus YPR135W, strain CTF4, active compounds read low): 1.14
